Our source for the Potency, max response and activity change, positive = activation values is PubChem BioAssay (Tox21).

Assay [1] is described as follows: qHTS assay to identify small molecule antagonists of the estrogen related receptor signaling pathway with the pleiotropic PPARgamma coactivator (PGC) from Tox21 10K library - cell viability counter screen (AID 1224840; active = well fitted cell-killing curve with a large enough effect in the repeat runs, not every such curve was filed as active; also: nearly all actives have a fitted effect of over 40% in size; also: potency is read from the fitted curve at half-maximal effect). A digest of the protocol: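 PGC/ERR cells (2,000/well) plated 6 h, then compound-treated for 17.5 h at 37 C. Viability measured by CellTiter-Fluor fluorescence after 30 min at 37 C, multiplexed with the pathway assay.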
In general terms: In qHTS, concentration-response curves come from the screen itself.

Assay [2] is described as follows: qHTS assay to identify small molecule antagonists of the estrogen related receptor signaling pathway with the pleiotropic PPARgamma coactivator (PGC) from Tox21 10K library (AID 1224841; call rule not given here; also: actives are mostly falling curves and most rising ones were filed inactive; nearly all actives have a fitted effect of over 50% in size; also: potency is read from the fitted curve at half-maximal effect). A digest of the protocol:
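PGC/ERR cell line, 2,000 cells/well, pre-incubated 6 hours at 37 C, then exposed to compounds for 18 hours at 37 C; luciferase read with One-Glo luminescence after 30 min at room temperature.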

Assay [3] can be described thus: qHTS assay to identify small molecule agonists of the estrogen related receptor signaling pathway with the pleiotropic PPARgamma coactivator (PGC) from Tox21 10K library (AID 1224842). Also: nearly all actives have a fitted effect of over 15% in size. A digest of the protocol: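 PGC/ERR reporter cell line, 2,000 cells per well, incubated 6 h at 37 C before 23 nL compound in DMSO was added. After 18 h at 37 C, One-Glo luminescence read following 30 min at room temperature.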

Assay [4] addresses Thyrotropin receptor (Homo sapiens) (UniProt P16473). In words: qHTS assay to identify small molecule agonists of the thyroid stimulating hormone receptor (TSHR) signaling pathway (AID 1224843; calls by dose curve; also: nearly all actives have a fitted effect of over 45% in size; also: potency is read from the fitted curve at half-maximal effect). The procedure, abridged:
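Steps: seed 800 TSHR-HEK293 cells per well; add test compound and hold 30 min at ambient temperature; dispense cAMP-d2 then anti-cAMP cryptate; incubate 1 h at ambient; measure fluorescence intensity.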

Assay [5] is described as follows: qHTS assay to identify small molecule agonists of H2AX (AID 1224845; active = well fitted activation curve with a large enough effect in the signal ratio in the repeat runs, not every such curve was filed as active; the % refers to the signal ratio). The procedure, abridged:
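Wild-type CHO-K1 cells, plated overnight, exposed 3hr at 37C to 15 concentrations (0.76% DMSO final). Lysed, then HTRF anti-pH2AX (S139) cryptate and anti-H2AX-d2 antibodies, 24 hr room temperature; 665/620 nm emission read.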

Assay [6] can be described thus: qHTS assay to identify small molecule agonists of H2AX - cell viability counter screen (AID 1224847; calls by dose curve; also: nearly all actives have a fitted effect of over 30% in size; also: potency is read from the fitted curve at half-maximal effect). The procedure, abridged:
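CHO-K1 cells plated overnight at 37C, then exposed 3 h at 37C to compounds at 15 concentrations (0.76% DMSO final). Viability by CellTiter-Glo luminescence after 30 min at room temperature.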

Assay [7] in a line: qHTS assay to identify small molecule antagonists of the estrogen related receptor (ERR) signaling pathway from Tox21 library (AID 1224848). Also: nearly all actives have a fitted effect of over 50% in size. Also: potency is read from the fitted curve at half-maximal effect. A digest of the protocol: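 Luminescent reporter read-out (ONE-Glo) from NTP's ERR cell line after 18 h treatment at 37 C with DMSO-dissolved Tox21 compounds; cells pre-plated 6 h beforehand at 2,000 per well.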
Assay [8] can be described thus: qHTS RealTime-Glo MT Cell Viability Assay in HepG2 cells - 24 hour (AID 1224867). Also: nearly all actives have a fitted effect of over 50% in size. Also: potency is read from the fitted curve at half-maximal effect. A digest of the protocol: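 HepG2 cells (600/well) were dispensed with RealTime-Glo reagents, incubated 5 h at 37 °C, then treated with compounds in DMSO for up to 40 h. Nonlytic NanoLuc luminescence reflecting viable cells was read at each stated time point.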
The nature of assay [9]: qHTS RealTime-Glo MT Cell Viability Assay in HEK293 cells - 32 hour (AID 1224868). Also: nearly all actives have a fitted effect of over 50% in size. Also: potency is read from the fitted curve at half-maximal effect. The procedure, abridged: (§1)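 HEK293 cells seeded with NanoLuc/prosubstrate reagent, rested 5 h at 37 C, then dosed and kept at 37 C up to 40 h. Nonlytic real-time luminescence from viable cells read at 0, 8, 16, 24, 32 and 40 h.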
Assay [10] in a line: A CellTox Green Cytotoxicity Assay to monitor cytotoxicity in HEK293 cells - 0 hour (AID 1224869). Also: nearly all actives have a fitted effect of over 50% in size. The procedure, abridged:
(§2)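 HEK293 cells, 600/well, were preincubated 5 hours and then exposed to compounds at 37 C for up to 40 hours. A cell-impermeant cyanine dye staining dead-cell DNA was read by fluorescence at 0, 8, 16, 24, 32 and 40 h time points.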

Assay [11] in a line: qHTS RealTime-Glo MT Cell Viability Assay in HepG2 cells - 40 hour (AID 1224870). Also: nearly all actives have a fitted effect of over 50% in size. Also: potency is read from the fitted curve at half-maximal effect. A digest of the protocol: (§3)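 HepG2 cells (600/well) mixed with RealTime-Glo MT reagent, settled 5 h at 37 C/5% CO2 before compound addition. Nonlytic NanoLuc luminescence from viable-cell prosubstrate reduction read repeatedly during 40 h treatment at 37 C.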
Assay [12] is described as follows: A CellTox Green Cytotoxicity Assay to monitor cytotoxicity in HEK293 cells - 40 hour (AID 1224871). Also: nearly all actives have a fitted effect of over 45% in size. Also: potency is read from the fitted curve at half-maximal effect. The procedure, abridged:
as §2

A short description of assay [13]: qHTS RealTime-Glo MT Cell Viability Assay in HEK293 cells - 16 hour (AID 1224872). Also: nearly all actives have a fitted effect of over 50% in size. Also: potency is read from the fitted curve at half-maximal effect. The procedure, abridged: as §1
Assay [14] in a line: qHTS RealTime-Glo MT Cell Viability Assay in HEK293 cells - 40 hour (AID 1224874). Also: nearly all actives have a fitted effect of over 50% in size. Also: potency is read from the fitted curve at half-maximal effect. The following applies: RealTime-Glo luminescence; max response: stronger effect = lower value. The procedure, abridged: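 600 cells/well were plated with the nonlytic NanoLuc/prosubstrate reagent, pre-incubated 5 h, then given 23 nL of compound in DMSO. Incubation at 37 C for 40 h, with luminescence from viable-cell-reduced substrate read repeatedly from 0 h.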

A short description of assay [15]: A CellTox Green Cytotoxicity Assay to monitor cytotoxicity in HEK293 cells - 24 hour (AID 1224875). Also: nearly all actives have a fitted effect of over 45% in size. Also: potency is read from the fitted curve at half-maximal effect. The procedure, abridged: as §2
Assay [16] can be described thus: qHTS assay to identify small molecule agonists of the hypoxia (HIF-1) signaling pathway - cell viability counter screen (AID 1224844; calls by dose curve; also: nearly all actives have a fitted effect of over 50% in size; also: potency is read from the fitted curve at half-maximal effect). A digest of the protocol:
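HRE-bla ME-180 cells, 2,000/well in 0.5% dialyzed FBS medium, treated 17 h at 37C with compounds. Viability read in the same wells as the bla reporter, by CellTiter-Glo luminescence after 30 min at room temperature.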

Assay [17] is described as follows: qHTS assay to identify small molecule agonists of the hypoxia (HIF-1) signaling pathway (AID 1224846; active = well fitted activation curve with a large enough effect in the signal ratio in the repeat runs, not every such curve was filed as active; the % refers to the signal ratio). The procedure, abridged:
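HRE-bla ME-180 beta-lactamase reporter cells in medium with 0.5% dialyzed FBS, pre-incubated 5 h then exposed to compounds 17 h at 37C, 5% CO2; reporter induction read with CCF4-AM FRET substrate.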

A short description of assay [18]: A CellTox Green Cytotoxicity Assay to monitor cytotoxicity in HepG2 cells - 16 hour (AID 1224876). Also: nearly all actives have a fitted effect of over 45% in size. Also: potency is read from the fitted curve at half-maximal effect. A digest of the protocol:
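HepG2 cells, 600/well, preincubated 5 h with CellTox Green dye, then exposed to Tox21 compounds in DMSO at 37 C for up to 40 h. Dead-cell DNA fluorescence read at the indicated time point.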

A short description of assay [19]: qHTS assay to identify small molecule agonists of the estrogen related receptor (ERR) signaling pathway from Tox21 library (AID 1224849; calls by dose curve; also: nearly all actives have a fitted effect of over 15% in size). The following applies: ERR reporter cell line, ONE-Glo luciferase, 18 h; at 92.4 µM (top of the series) unless noted. The procedure, abridged:
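ERR reporter cells (NTP line) pre-incubated 6 hours at 37 C, then exposed to compounds for 18 hours at 37 C. ONE-Glo luciferase luminescence was read after 30 minutes at room temperature.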

Assay [20] in a line: qHTS RealTime-Glo MT Cell Viability Assay in HepG2 cells - 8 hour (AID 1224873). Also: nearly all actives have a fitted effect of over 55% in size. Also: potency is read from the fitted curve at half-maximal effect. The procedure, abridged: as §3

Values without a mark were called inactive. Records with an inconclusive call do not appear. The source made the active and inactive calls. Unless noted, calls follow the shape of the dose curve; as a rule, active = well fitted curve in the direction sought with a large enough effect in the repeat runs; inconclusive = weak or mixed curves; inactive = no such curve, though single readings can be large; an effect the other way counts as inactive or inconclusive.
% is scaled to controls: 0 for no effect and ±100 for the full control effect.

Sequence of Thyrotropin receptor (Homo sapiens) (P16473 whole entry, looked up): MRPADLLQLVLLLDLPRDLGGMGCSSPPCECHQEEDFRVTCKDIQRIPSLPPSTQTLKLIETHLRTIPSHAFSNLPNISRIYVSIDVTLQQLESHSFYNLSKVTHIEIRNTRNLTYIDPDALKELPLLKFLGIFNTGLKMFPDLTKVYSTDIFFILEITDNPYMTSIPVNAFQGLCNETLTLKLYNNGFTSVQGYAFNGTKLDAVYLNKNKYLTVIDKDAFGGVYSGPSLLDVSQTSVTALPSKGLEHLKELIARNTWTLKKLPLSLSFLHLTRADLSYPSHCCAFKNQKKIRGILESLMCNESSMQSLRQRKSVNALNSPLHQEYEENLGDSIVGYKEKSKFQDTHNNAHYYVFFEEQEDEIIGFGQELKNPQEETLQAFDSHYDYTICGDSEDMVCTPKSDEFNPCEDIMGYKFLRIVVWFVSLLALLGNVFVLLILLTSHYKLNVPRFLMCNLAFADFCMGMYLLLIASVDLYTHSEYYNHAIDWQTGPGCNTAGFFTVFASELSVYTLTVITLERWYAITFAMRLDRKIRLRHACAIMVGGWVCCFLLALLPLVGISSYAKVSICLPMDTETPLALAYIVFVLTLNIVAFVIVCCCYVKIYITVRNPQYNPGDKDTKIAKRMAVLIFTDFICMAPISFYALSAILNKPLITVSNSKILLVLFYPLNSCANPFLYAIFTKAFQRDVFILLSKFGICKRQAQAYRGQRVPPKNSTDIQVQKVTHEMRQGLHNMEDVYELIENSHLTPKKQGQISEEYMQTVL

Take `CCCCCCCCCCCCCCCCC(C(=O)O)C(O)(CC(=O)O)C(=O)O` (centres undefined): the Potency entry in [1], in assay [2], in [3], in assay [4], in assay [5] and in [6] was “inactive” each time. For the same compound, the Potency entry in [7], in [8], in assay [9], in [10], in assay [11] and in assay [12] was “inactive” throughout. For the same compound, the Potency result in assay [13] and in [15] was “inactive” throughout. Further, the max response in assay [14] is -0.507%.

Consider `CCCCCCCCc1ccc(Nc2ccc(CCCCCCCC)cc2)cc1`, for which the Potency entry in [1], in assay [3], in assay [4], in assay [16], in [5] and in assay [17] was “inactive” throughout. Besides, the Potency result in assay [6], in assay [7], in [8], in assay [9], in assay [10] and in [11] was “inactive” in each case. For the same compound, the Potency result in assay [12], in [13], in assay [15] and in assay [18] was “inactive” in each case. For the same compound, in assay [2], the Potency was 11.9 µM (active). Also, the max response in assay [14] was -0.6%.

With `Cc1cc(Br)ccc1NC(=O)CCl`, the Potency in assay [1] was 15.4 µM (active); in assay [2] it was 6.11 µM (active); in assay [16], 21.9 µM (active); in assay [7] it was 15.4 µM (active); in [9], 24.5 µM (active); in [11], 43.6 µM (active). Further, the Potency in [12] is 30.9 µM (active); in assay [13], 38.9 µM (active); in [14], 19.5 µM (active). The Potency result in assay [3], in assay [4], in assay [6], in assay [10], in assay [15] and in assay [18] was “inactive” in each case. Besides, the activity change, positive = activation in assay [19] is -79.8%.

Take `C=Cc1ccncc1`: the Potency result in [1], in [2], in [3], in assay [4], in [16] and in [5] was “inactive” each time. In addition, the Potency entry in assay [17], in assay [6], in assay [7], in assay [8], in assay [9] and in assay [10] was “inactive” throughout. For the same compound, the Potency result in [11], in [12], in assay [13], in [20], in assay [15] and in assay [18] was “inactive” in each case. In addition, the activity change, positive = activation in [19] is 4.99%. Also, the max response in assay [14] was -1.15%.

`Brc1cc(Br)cc(Br)c1`: the Potency entry in assay [1], in assay [2], in [3], in assay [4], in assay [16] and in assay [17] was “inactive” each time. The Potency entry in assay [6], in assay [7], in assay [8], in assay [9], in [10] and in assay [11] was “inactive” in each case. Further, the Potency entry in assay [12], in assay [13], in [15] and in [18] was “inactive” in each case. The max response in [14] is 0.239%.

As for `CN1CCN(CCCN2c3ccccc3Sc3ccc(C(F)(F)F)cc32)CC1`, the Potency in assay [1] is 29.8 µM (active); in assay [2], 29.8 µM (active); in [16] it was 16.9 µM (active); in assay [7] it was 33.5 µM (active); in assay [8], 23.9 µM (active); in assay [9], 23.9 µM (active). The Potency in [14], in [15] and in [18] was 23.9 µM (active) in each case. Besides, the Potency result in [3], in assay [4], in assay [5] and in assay [10] was “inactive” each time.

Regarding `O=C1C=CC(=O)N1c1cccc(N2C(=O)C=CC2=O)c1`, the Potency is 34.4 µM (active) in [1]; 77 µM (active) in [2]; 5.45 µM (active) in assay [4]; 11 µM (active) in [16]; 45 µM (active) in assay [6]; 68.6 µM (active) in assay [7]. Moreover, the Potency in [8] was 15.5 µM (active); in assay [9] it was 9.77 µM (active); in assay [11], 17.4 µM (active); in assay [20], 21.9 µM (active); in assay [14] it was 9.77 µM (active); in assay [18], 13.8 µM (active). The Potency result in assay [3], in [5] and in assay [10] was “inactive” each time.
